Sm TGR inh = S. mansoni TGR enzyme inhibition; purified TGR, DTNB reduction, TNB absorbance 405 nm; Potency, µM (doses to about 114 µM), inactives show top-dose activity change, negative = inhibition, usual class: inhibitors; 3% of 360,000 active; AID 485364; active = well fitted curve in the direction sought with a large enough effect; inconclusive = small, poorly fitted or top-dose-only effect, or another doubt; inactive = no such curve, though single readings can be large; an effect the other way counts as inactive or inconclusive; note: potency is the fitted concentration of half-maximal effect; % is set by controls: 0 for no effect and ±100 for the full control effect; nearly all actives have a fitted effect of over 60% in size
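Kinetic colorimetric format: TGR-catalysed, NADPH-driven DTNB reduction monitored via TNB absorbance. Enzyme dispensed at 20 nM; compound exposure 15 min at room temperature before reaction start.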
NS1 inh = influenza NS1 inhibition | 0.4% of 270,000 active | Potency, µM (series often up to 46.1 µM), for inactives: at the highest dose activity, positive = more growth; note: potency is the fitted concentration of half-maximal effect; actives are rising curves; nearly all actives have a fitted effect of over 50% in size
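S. cerevisiae expressing influenza A NS1, grown in glucose, washed, then diluted 1:100 into pH 6.0 -URA galactose medium with 23 nl compound. Growth recovery read as OD600; NS1-free strain serves as control.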
RE007 growth inh = less growth of the S. pombe RE007 Vpr strain | S. pombe RE007 Vpr strain, BacTiter-Glo ATP luminescence, 24 h | Potency, µM (top dose mostly 92.2 µM), without a hit: top-dose activity change, negative = less growth, most hits filed as inhibitors | AID 651644 | 0.21% of 360,000 active; active = well fitted falling curve with a large enough effect; inconclusive = small, poorly fitted or top-dose-only effect; inactive = no such curve, though single readings can be large or run the other way; note: potency is the fitted concentration of half-maximal effect; % is set by controls: 0 for no effect and ±100 for the full control effect; nearly all actives have a fitted effect of over 50% in size
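Fission yeast RE007 carrying one integrated HIV-1 vpr copy, seeded at OD 0.01 in PMG+AL medium with 23 nL pinned compound. Grown 24 h at 30 degrees; viability read by BacTiter-Glo luminescence after 5 min.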
Tb PYK inh = inhibitors of Trypanosoma brucei pyruvate kinase. TbPYK enzyme, Kinase-Glo Plus ATP luminescence, 45 min. Potency, µM (titrated, usually from 76.8 µM), for the others: at the top dose activity, negative = inhibition, hits mostly inhibitors. 0.12% of 410,000 active. AID 624173; active = well fitted curve in the direction sought with a large enough effect; inconclusive = small, poorly fitted or top-dose-only effect, or another doubt; inactive = no such curve, though single readings can be large; an effect the other way counts as inactive or inconclusive; note: potency is the fitted concentration of half-maximal effect; % is set by controls: 0 for no effect and ±100 for the full control effect; nearly all actives have a fitted effect of over 50% in size
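Readout: single end-point luminescence (Kinase-Glo Plus, 10 min). Reaction conditions were TbPYK/substrate plus 130 uM ADP, 45 min at RT, pH 7.2 TEA buffer. No-enzyme wells served as controls, and data were normalized before concentration-response fitting.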
LmPK inh = LmPK (Leishmania mexicana) enzyme inhibition. Q27686. 0.37% of 290,000 active. AID 1721. purified LmPK, Kinase-Glo ATP luminescence, 1 h. Potency, µM (series often up to 57.5 µM), for the others: top-dose activity change, negative = inhibition, hits mostly inhibitors; active = well fitted curve in the direction sought with a large enough effect; inconclusive = small, poorly fitted or top-dose-only effect, or another doubt; inactive = no such curve, though single readings can be large; an effect the other way counts as inactive or inconclusive; note: potency is the fitted concentration of half-maximal effect; % is set by controls: 0 for no effect and ±100 for the full control effect
Target sequence (Q27686 whole entry, looked up): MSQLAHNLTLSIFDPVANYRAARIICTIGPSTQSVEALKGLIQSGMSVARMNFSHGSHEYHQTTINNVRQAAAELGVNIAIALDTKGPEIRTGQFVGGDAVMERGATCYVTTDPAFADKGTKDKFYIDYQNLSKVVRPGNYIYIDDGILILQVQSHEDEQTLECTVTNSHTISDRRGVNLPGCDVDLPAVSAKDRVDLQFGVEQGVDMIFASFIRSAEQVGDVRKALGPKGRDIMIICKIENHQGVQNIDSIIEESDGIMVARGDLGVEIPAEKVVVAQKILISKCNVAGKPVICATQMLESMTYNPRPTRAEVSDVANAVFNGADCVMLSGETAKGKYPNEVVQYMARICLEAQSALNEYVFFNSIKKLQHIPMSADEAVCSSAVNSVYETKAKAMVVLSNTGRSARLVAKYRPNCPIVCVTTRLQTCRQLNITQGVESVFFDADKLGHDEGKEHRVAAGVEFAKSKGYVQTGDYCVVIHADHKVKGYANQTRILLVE
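Kinase-Glo luminescence read after 1 h RT reaction of 0.1 nM LmPK with 0.5 mM PEP and 0.1 mM ADP. Activity scaled between uninhibited and enzyme-free controls.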
SARS PLP yeast = SARS-CoV PLP inhibition in yeast. Potency, µM (titrated, usually from 32.9 µM), for inactives: at the top dose activity, positive = growth rescue, usual class: activators. 0.19% of 330,000 active. AID 485353. S. cerevisiae expressing SARS-CoV PLpro, growth rescue; note: potency is the fitted concentration of half-maximal effect; 0% is about no effect; nearly all actives have a fitted effect of over 55% in size
Flu NS1 inh = validation of influenza NS1 protein function inhibitors | 1,400 tested, under 10 active | influenza NS1 function cell assay, 15-point titration | activity change, negative = inhibition, % at 32.9 µM | AID 492980 | shares compounds with NS1 inh; note: 0% is about no effect
Flu PR8 replic = influenza NS1 inhibitors: inhibition of influenza A/PR/8/34 replication | shares compounds with NS1 inh | MDCK infected influenza A/PR/8/34, virus titer TCID50; hits give low values | virus titer (log TCID50), log10 TCID50 at 5 µM | 30% of 95 active | AID 504647; call rule not given here
Numbers without * were called inactive; ? = inconclusive; . = no result given; ! = a repeat was not active; [ ] = dose if it differs, or a comment. Rows were chosen to be rich in hits. Some 3.3% of all compounds tested hit in one or more screens of this group. Unless noted, calls come from the whole dose curve.

SMILES	Sm TGR inh	NS1 inh	RE007 growth inh	Tb PYK inh	LmPK inh	SARS PLP yeast	Flu NS1 inh	others
Cc1ccc(NC(=O)c2ccccc2)cc1	-24.6%	-12.7%	-20.3%	-0.4%	?	-8.3%	.
Cc1cccc(-c2noc(-c3cc(C(C)C)[nH]n3)n2)c1	18.1%	.	.	5.1%	.	.	.
CCOC(=O)c1c(C)[nH]c(C(=O)CN2C(=O)NC(C)(c3ccc4ccccc4c3)C2=O)c1C (configuration not stated)	5.7%	?	1.4%	2.8%	-2.6%	-3.4%	-5.5
CCC(C)NC(=O)c1ccccc1NC(=O)CN1C(=O)c2cccc3cccc1c23 (configuration not stated)	0.5%	.	.	-4.4%	.	.	.
CCOC(=O)COc1ccc(S(=O)(=O)NCc2ccncc2)cc1	2.3%	19.2%	-5.8%	4.1%	-3.3%	2.4%	.
COc1ccc(NC(=S)Nc2ccccc2)cc1	-33.6%	-8.0%	8.4%	-1.9%	-9.1%	5.2%	.
O=C(NCCc1ccccc1)c1ccc2c(c1)CCN2S(=O)(=O)c1ccccc1	-3.1%	.	.	14.4%	.	.	.
C#CCNC(=O)C1=C[C@H](c2csc3ccccc23)C[C@H](OCc2ccc(CO)cc2)O1	0.0%	6.6%	10.7%	-1.7%	0.5%	-0.7%	.
CC(C)CCNC(=O)NC(=O)CSc1nnc2ccccn12	-1.1%	4.47µM*	3.3%	5.9%	4.6%	11.5%	2.3
C[C@@H](C(=O)Nc1ccc2ccccc2c1)[C@H]1C[C@]1(C)[C@H](NS(=O)(=O)c1ccccc1)c1ccccc1	-9.6%	11.2µM*	-2.2%	4.1%	2.1%	-14.7%	6.4
CCOC(=O)C1=C(C)NC(=O)N[C@@H]1c1coc2cc(C)cc(C)c2c1=O	.	-23.1%	.	.	.	.	.
CCCCCCC(O)C/C=C\CCCCCCCC(=O)O (configuration not stated)	.	.	.	5.2%	.	.	.
CCCCC/C=C\C/C=C\C/C=C\C/C=C\CCCC(=O)NCC(=O)O	.	17.8µM*	.	-5.2%[7.03 µM]	.	.	11.6
O=C(CCc1nc2ccccc2[nH]1)NCc1ccc2c(c1)OCO2	-12.4%	4.3%	-5.2%	-1.9%	-1.8%	3.7%	.
O=c1cc(-c2ccc(F)cc2)[nH][nH]1	5.9%	12.6µM*	5.7%	-1.1%	-0.3%	23.3%	20.1
C=CC1=C2C=C(C3CC3)N(C3CCCCC3)C=C2C(=O)C(C)(OC(=O)c2ccco2)C1=O (configuration not stated)	.	.	.	.	0.0%[11.5 µM]	.	.
O=C(NNC(=S)NC1CCCCC1)c1cccs1	-0.7%	2.51µM*	18.3%	-10.9%	6.2%	?	11.4
CCC(C)OC(=O)c1[nH]c2c(c1C)C(=O)CC(c1ccc(N(C)C)cc1)C2 (configuration not stated)	-26.2%	10µM*	11.9%	-0.6%	-4.2%	-17.9%	-24.4
CCOc1ccc(C(O)c2nccn2Cc2ccccc2)cc1 (configuration not stated)	11.3%	3.3%	4.2%	-0.2%	3.5%	6.8%	.
O=S(=O)(NC[C@@H]1CCC[C@H](CNS(=O)(=O)c2c(F)cccc2F)C1)c1ccc2c(c1)OCCO2	-7.6%	.	.	.	.	3.2%	.
CCS(=O)(=O)Nc1cccc(C2=NN(S(=O)(=O)c3ccc(C)cc3)C(c3cccs3)C2)c1 (configuration not stated)	-10.4%	12.6µM*	23.7%	-3.2%	2.2%	-5.1%	13.5
CCNc1nc(NCC)n2c(SCC(=O)Nc3c(C)cccc3C)nnc2n1	-2.9%	.	-15.4%	-4.0%	.	-0.9%	.
CC(C)Oc1ccc(CNC(=O)c2sc3ncccc3c2-n2cccc2)cc1	1.0%	.	.	-2.1%	.	.	.
CN(N=O)c1cc(O)ccc1O	.	17.8µM*	.	.	.	.	?
O=C1CC(Nc2ccc(N3CCOCC3)cc2)C(=O)N1c1cccc(C(F)(F)F)c1 (configuration not stated)	28.2µM*	11.2µM*	-2.6%	-9.3%	1.4%	-9.4%	4.3
SMILES	Sm TGR inh	NS1 inh	RE007 growth inh	Tb PYK inh	LmPK inh	SARS PLP yeast	Flu NS1 inh	others
COCCNC(=O)Cn1c(=O)n(Cc2ccc(C(=O)NCc3ccco3)cc2)c(=O)c2ccccc21	8.4%	?	7.9%	-6.5%	12.1%	?	2.0
O=C(OCCN=C1NS(=O)(=O)c2ccccc21)c1cccnc1	15.0%	?	8.3%	3.5%	-2.5%	10.4%	-4.0
COc1ccc(CN2C(=O)CC(=O)NC2=O)cc1	?	3.55µM*	-12.8%	3.3%	8.0%	-0.2%	26.1
c1ccc(Cn2nnnc2C(c2ccccc2)N2CCN(c3nc4ccccc4s3)CC2)cc1 (configuration not stated)	0.0%	10µM*	12.9%	2.1%	2.0%	-2.3%	-14.4
C/C=C/COC(=O)c1[nH]c2c(c1C)C(=O)CC(c1ccc(N(C)C)cc1)C2 (configuration not stated)	-18.7%	12.6µM*	7.8%	-3.7%	0.9%	-16.0%	?
CC(C)c1nc2n[nH]c(N)c2c2c1CSC(C)(C)C2	7.7%	5.62µM*	-7.2%	-0.7%	6.5%	10.5%	36.0
COCC(C)N=C1NN=C(c2c[nH]c3ccccc23)CS1 (configuration not stated)	1.6%	?	4.4%	-6.1%	0.0%	12.8%	-2.4
O=C(O)CSc1nnc(-c2cc3ccccc3o2)n1-c1ccccc1	-0.3%	?	11.1%	-8.4%	-6.8%	11.3%	3.4
CCC[C@@H]1CC(C(=O)NC(C2O[C@H](SC)C(OP(=O)(O)O)[C@H](O)[C@H]2O)[C@H](C)Cl)N(C)C1 (some centres not stated)	.	.	.	4.0%	.	.	.
COc1ccccc1N1CCN(C(=O)c2ccc(Nc3nc4ccccc4n4nnnc34)cc2)CC1	7.4%	.	.	-18.6%	.	.	.
CC1=C(c2ccc(C)c(C)c2)S(=O)(=O)N=C1N1CCC(C(=O)NCCc2ccc(Cl)cc2)CC1	-2.8%	.	.	3.6%	.	.	.

Screens from PubChem BioAssay.
